A word on the inhibition: it is the relative decrease from the control value, in per cent.

Among the data in PubChem BioAssay AID463190 (Sanford-Burnham Center for Chemical Genomics, 2010) are inhibition values, retold here.

The structures appear in SMILES notation. Screen size: about 330,000 compounds; about 7,300 (2.2%) were called active. Many of the other results were omitted from the sample, so actives are more common in it than they were. Values without a mark were called inactive.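 Rule for the calls: active = inhibition of at least 40%; inactive = the rest.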

A short description of this experiment: growth inhibition of tim10-1 ts yeast – luminescence, uHTS, primary screen (AID 463190).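 Note: mutant grown at 25 °C; 0% = DMSO wells with yeast and 100% = wells holding no yeast.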 The conditions noted are these: S. cerevisiae tim10-1 ts strain growth, BacTiter-Glo, 24 h; at 20 µM; active compounds read high.
`O=C(NCc1ccc2c(c1)OCO2)C(=O)NCC1OCCN1S(=O)(=O)c1ccc(F)cc1` (configuration not stated): the inhibition is -2.49%. Next, `Cc1cccc([C@@H]2[C@@H]3C(=O)N(C)C(=O)[C@@H]3[C@@H]3C(=O)Nc4ccccc4C(=O)N23)c1`: 5.99%; `Cc1cc(C)n(C(=O)CCNC(=O)c2ccccc2Cl)n1`: -10.3%. Next, `Cc1cccc(NC(=S)NCc2ccc3[nH]c4c(c3c2)CCCC4)c1`: 41.3% (active).

With `CCN(c1ccc(NC(=O)COC(=O)CCc2nc3ccccc3n2-c2ccccc2)cc1)C(C)C`, the inhibition was 13.1%. For `COc1ccc(CN2CCN(Cc3ccc(OC)c(OC)c3OC)CC2)cc1` the value was -1.36%; for `Cc1ccc(OC(=O)c2c(C)nn(-c3ccccc3)c2C)cc1`, 25.6%.

On to `COc1cccc2c1OCC1COc3c(c(=O)n(C)c(=O)n3C)C21` (configuration not stated), for which the inhibition is -6.86%. Next, `Clc1ccc(C2CC(c3cccs3)n3ncnc3N2)cc1Cl` (configuration not stated): 44.6% (active). As to `O=C1CCc2cc(S(=O)(=O)Nc3ccc(C(F)(F)F)cc3)cc3c2N1CC3`, the inhibition is 4.21%. Next, `COc1cc(NC(=O)COC(=O)c2ccc([N+](=O)[O-])s2)cc(OC)c1OC`: 30.9%; `Cc1cc(C(=O)Nc2c(C)nn(Cc3ccccc3)c2C)on1`: 1.72%.

Consider `COCCN(C(=O)C(C)C)c1nnc(-c2ccc(C(C)(C)C)cc2)s1`, for which the inhibition is 38.1%. For `CC12COC3(C(=O)Nc4ccc(Cl)cn4)CC1CCC32C` (configuration not stated) the value was 33.3%. As to `COc1cccc(-c2cc3nc4c(c(N5CCC6(CC5)OCCO6)n3n2)CCCC4)c1`, the inhibition is 41.5% (active). Next, `Cc1cc(C)n(C(=O)c2ccc(S(=O)(=O)N3CCCC3)cc2)n1`: 17.6%. Next, `CS(=O)(=O)N(Cc1ccccc1)c1ccc(C(=O)NN=C2CCCCCC2)cc1`: 17.2%; `CN1CCN(C(=O)CCc2ncc(C(F)(F)F)cc2Cl)CC1`: -4.04%; `O=C(c1ccccn1)c1ncc(C(F)(F)F)cc1Cl`: 7.58%.

Turning to `O=C(CCCN1C(=O)CCC1=O)Nc1ccc(Cl)c(C(F)(F)F)c1`, the inhibition is -0.021%. Consider `CCCN(CC1COc2ccccc2O1)C(=S)Nc1ccc(C)cc1` (configuration not stated), for which the inhibition was 46.4% (active). With `Clc1ccccc1CSc1nnc(-c2ccco2)c(-c2ccco2)n1`, the inhibition is 41.7% (active). `NC(=O)c1ccsc1NC(=O)c1ccco1`: the inhibition is -3.6%. For `CCc1ccc(-c2cc3c(=O)n(CC(=O)NCCCN4CCN(Cc5ccccc5)CC4)nc(C)n3n2)cc1` the value was 43.7% (active). Next, `NC(=O)C1=C[C@@H](c2ccc3c(c2)OCO3)C[C@@H](OCCCCO)O1`: -9.86%; `O=C1c2cccc3c([N+](=O)[O-])ccc(c23)C(=O)N1CC1CCCO1` (configuration not stated): 71.2% (active). For `CCC(C)(C)n1nnnc1C(c1cccs1)N1CCN(c2nc3ccccc3s2)CC1` (configuration not stated) the value was 36.1%. In the case of `O=C(COC(=O)C1CCCO1)Nc1nc(-c2ccc(F)cc2)cs1` (configuration not stated), the inhibition was 5.58%. For `CCc1ccccc1N1CN(Cc2ccco2)CNC1=S` the value was 17.4%; for `CCCCN(C)CCNC(=O)C1CCCN(S(=O)(=O)c2cccc3nsnc23)C1` (configuration not stated), 8.01%. For `O=C(NCC1CCCO1)C1CCN(C2CCN(C(=O)C3CCCCC3)CC2)CC1` (configuration not stated) the value was -2.3%; for `O=C(Cc1ccccc1)NC(=S)Nc1ccc(N2CCCCC2)cc1`, 38.6%; for `O=[N+]([O-])c1ccc(N2CCN(c3ccc(O)cc3)CC2)c(Cl)c1`, 40.3% (active).

With `CCCCCC1CCC(c2nnc(SCC(C)=O)o2)CC1` (configuration not stated), the inhibition was 42.3% (active). Next, `CCOC(=O)c1cn(CC)c2cc(F)c(F)cc2c1=O`: -8.23%; `CC(=O)NC(CC(=O)Nc1cccc(S(=O)(=O)N2CCCC2)c1)c1ccccc1` (configuration not stated): 19.9%.

As for `COC(=O)CCc1sc(Nc2ccc(Br)cc2)nc1-c1ccc(OC)cc1`, the inhibition was 46.4% (active). For `CC1=CC(C)(C)Nc2ccc(OC(=O)CN3C(=O)C4CCCCC4C3=O)cc21` (configuration not stated) the value was 42.7% (active).

With `Cc1ccc(/C=N/NC(=O)CN2CCN(Cc3ccccc3)CC2)s1`, the inhibition is -3.89%.

As for `Cn1c(=O)n(Cc2ccco2)c(=N)c2c3c(sc21)CCCC3`, the inhibition is 12.5%. For `COC(=O)c1ccccc1NC(=O)C1CC(=O)N(c2ccc(OC)cc2)C1` (configuration not stated), the inhibition is 3.6%.

On to `CCOC(=O)c1c(C)oc2ccc(OCC(=O)N(CC)CC)cc12`, for which the inhibition was 14.2%. For `O=C(NC1Cc2ccccc2C1)c1cc(COc2cccc(C(F)(F)F)c2)on1` the value was 18.4%; for `CC(=O)c1cccc(OCC(=O)OCC(=O)Nc2cc(S(=O)(=O)N3CCCCC3)ccc2C)c1`, 1.6%; for `COc1ccc2c(c1)c(C(=O)N/N=C/c1cccs1)c(C)n2C`, 44.8% (active). Next, `COc1ccc(-n2c(SCC(=O)NCc3ccco3)nnc2-c2c[nH]c3ccccc23)cc1`: 7.58%. Regarding `Cc1ccc(S(=O)(=O)NC2CCCCCC2)cc1`, the inhibition was 21.3%. Next, `COc1ccc(OCC(=O)NNC(=O)C2CCC2)cc1`: -8.95%; `CN(C(=O)CC1C(=O)NCCN1Cc1ccc2ccccc2c1)C1CCOCC1` (configuration not stated): 29.6%; `CCOC(=O)c1ccccc1N1C(=O)C2Sc3[nH]c(=O)sc3C(/C=C/c3ccccc3)C2C1=O` (configuration not stated): 40.6% (active).

For the compound `C=CCNC(=S)N1CCN(CCN=Cc2c(C)[nH]n(-c3ccc([N+](=O)[O-])cc3)c2=O)CC1`, the inhibition was 43.4% (active). For `O=C(Nc1ccccc1F)c1ccc(S(=O)(=O)N2CCCCCC2)cc1` the value was 18.9%. For `Brc1ccc(-c2nnc(-c3ccccc3)o2)o1` the value was -6.79%; for `COc1ccc(C2=NO[C@@H]3C(=O)N(Cc4ccccc4)C(=O)[C@H]23)cc1OC`, 14.3%; for `O=C(COc1ccc(-n2cnnn2)cc1)Nc1ccccc1Cl`, -7.79%. As to `Cc1ccc(S(=O)(=O)N2CCN(C(=O)CSc3cc(C)ccc3C)CC2)c(C)c1`, the inhibition is 23.1%. Next, `COc1ccc(/C=C2/C(=O)N(c3ccccc3)N=C2C)c(OC)c1`: 28.4%. For `Cn1ccs/c1=N\S(=O)(=O)c1ccc(C(C)(C)C)cc1` the value was 26.8%; for `COc1ccc2nc(NC(=O)[C@@H]3CCCN3C(=O)c3cccs3)sc2c1`, 45.4% (active). For `CCC(=O)N1CCc2cc(S(=O)(=O)CCC(=O)N3CCN(c4ccccc4F)CC3)ccc21` the value was 22%; for `CN(CCC1CCOCC1)Cc1cn[nH]c1-c1ccc(-c2ccccc2)cc1`, 18%; for `O=C(Nc1nnc(CCOCCOCCc2nnc(NC(=O)c3ccco3)s2)s1)c1ccco1`, -13%.

For the compound `COc1ccc(C(=O)NC(=S)N2CCNC(=O)C2CC(=O)OC(C)C)cc1` (configuration not stated), the inhibition is -10.3%. Next, `COc1ccc2[nH]c3c(c2c1)CCN1C(=O)C(CC(=O)NCc2cccc(C(F)(F)F)c2)C[C@H](C(=O)N2CCOCC2)[C@@]31C` (some centres not stated): 11%. For `CCCC1OC23CCCCC2C(C#N)(C#N)C1(C#N)C(=N)O3` (configuration not stated) the value was 13%; for `Cc1cc(C)cc(OCC(=O)O/N=C(\N)Cc2ccc([N+](=O)[O-])cc2)c1`, 19.4%. For the compound `NS(=O)(=O)c1cc2c(cc1Cl)NC(C(Cl)Cl)NS2(=O)=O` (configuration not stated), the inhibition was 0.045%. For `CC(=O)NCCNC(=O)c1cc(-c2cccc3ccccc23)nc2ccccc12` the value was 3.15%; for `Cc1ccc(Oc2nc(-c3ccccn3)nc3ccccc23)cc1`, 44.9% (active); for `COc1ccc(S(=O)(=O)/N=C2\C=C(NS(=O)(=O)c3ccccc3)C(=O)c3ccccc32)cc1`, 31.1%. Next, `NC(=O)NC(CC(=O)NNC(=O)c1ccccn1)c1ccc(Cl)cc1` (configuration not stated): 8.52%; `CC1(c2nnc(-c3ccncc3)o2)CC(c2cccnc2)=NO1` (configuration not stated): -5.58%. For `COCCn1cnc2c1c(=O)n(CC(=O)NN)c(=O)n2Cc1ccccc1` the value was 10.9%; for `CCOC(=O)c1sc(=NC(=O)/C=C/c2cccs2)n(C)c1C`, 9.93%; for `CCN(Cc1ccccc1)C(=O)CCS(=O)(=O)c1ccc2c(c1)oc(=O)n2C`, -13%.

Regarding `Cc1ccccc1C(=O)NNC(=O)CN1C(=O)c2ccccc2C1=O`, the inhibition was 23.4%. For `Fc1ccccc1OCCSc1nc2ccccc2o1` the value was 27.5%. Next, `COc1ccc(NC(=O)COC(=O)CNC(=O)C2CCCCC2)cc1`: 4.06%; `C[C@@H](NC(=O)OC(C)(C)C)c1nnc(S(=O)(=O)Cc2ccccc2)o1`: 45.1% (active); `CCOc1ccc(CCNC(=O)COC(=O)c2c(OC)cccc2OC)cc1OCC`: 8.9%.

Consider `CSCC[C@H](NC(=O)NC1CCCC1)C(=O)O`, for which the inhibition was 3.78%. For `CCN(CC)S(=O)(=O)c1ccc(N2CCCC2)c(NC(=O)c2ccc([N+](=O)[O-])o2)c1` the value was 31.3%. Next, `COc1ccc2c(c1)cc1n2CCN=C1NN`: 43.7% (active); `COc1ccc(Cl)cc1NC(=O)[C@@H]1CCCN1C(=O)c1cccs1`: 33.9%; `O=S(=O)(Nc1ccc(Oc2ncccn2)c(Cl)c1)c1ccc(F)cc1`: 15.3%. For the compound `COc1ccc(NC(=O)c2cc3nc(-c4ccccc4)cc(C)n3n2)cc1OC`, the inhibition was 51.1% (active). Next, `O=C(O)CSC(NC(=O)c1cccnc1)(C(F)(F)F)C(F)(F)F`: -2.15%; `CCOc1cc(/C=N/NC(=O)c2cc(-c3ccccc3)nc3ccccc23)ccc1O`: 11.6%; `O=C(C1CCC(=O)N(C2CC2)C1)N1CCN(c2ccc(Cl)cc2)CC1` (configuration not stated): -6.67%.

Take `CCN(CC)C(=O)CSc1nnc(C2CCCCC2)o1`: the inhibition is 2.18%.

In the case of `COC(=O)c1c(NC(=O)C(=O)N2CCCCC2)sc2c1CC(C)(C)OC2`, the inhibition was 8.07%.

Consider `Cc1ccc(C(=O)CSc2ccccc2C(=O)O)cc1`, for which the inhibition was -0.398%. For `CCOc1ccc(NC(=O)N(CCC(C)C)C(C)c2ccco2)cc1` (configuration not stated) the value was 15.1%; for `C/C(=N\N1CCN(Cc2ccc(C)cc2)CC1)c1ccco1`, -7.59%; for `O=C(Oc1ccc([N+](=O)[O-])cc1)c1ccc(Cl)c(S(=O)(=O)N2CCCCC2)c1`, 38.7%. Next, `Cc1ccc(NC(=O)COC(=O)CCc2nc3ccccc3n2-c2ccccc2)c(C)c1`: 10.3%; `CC1=CC(C)(C)Nc2ccc(OC(=O)C(Cc3ccccc3)N3C(=O)C4CCCCC4C3=O)cc21` (configuration not stated): 25.9%.
